Assay results: PubChem BioAssay
Records with an inconclusive call do not appear. The source made the active and inactive calls. Cut-off read from the data, not from the text of the source, unless noted: active = inhibition above about 80%; inactive = the rest.

Columns and labels:
[1] = viability loss in pontine glioma line – cell-based, SU-DIPG-XVII, MIPE5.0, CellTiter-Glo, qHTS, dose response (AID 1347060; cut-off not given, nearly all actives have AC50 up to about 26 µM); conditions: CellTiter-Glo ATP luminescence
[2] = viability loss in pontine glioma line – cell-based, SU-DIPG-XIII, MIPE5.0, CellTiter-Glo, qHTS, dose response (AID 1347064; cut-off not given, nearly all actives have AC50 up to about 23 µM); conditions: CellTiter-Glo ATP luminescence
[3] = viability loss in pontine glioma line – cell-based, SU-DIPG-XXV, MIPE5.0, CellTiter-Glo, qHTS, dose response (AID 1347065; cut-off not given, nearly all actives have AC50 up to about 26 µM;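 note: cells exposed to compound for 48 hours before ATP readout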); conditions: CellTiter-Glo ATP luminescence
[4] = JHH-DIPG-1 glioma cell viability, MIPE5.0 library, CellTiter-Glo luminescence, qHTS (AID 1347067; cut-off not given, nearly all actives have AC50 up to about 26 µM;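 note: cells exposed to compound for 48 hours before readout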); conditions: JHH-DIPG-1 glioma viability, CellTiter-Glo ATP luminescence
[5] = growth inhibition of DIPG cells – cell-based, MIPE5.0 library, qHTS (AID 1347068; cut-off not given, nearly all actives have IC50 up to about 30 µM); conditions: SU-DIPG-XXV viability
[6] = growth inhibition, single agent or in combination, cell-based, chromothripsis tumors, cisplatin or BGB combos (AID 1671449); conditions: LFS_MB_P medulloblastoma cells;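 note: cells exposed for 96 hours; 0% = vehicle DMSO and 100% = killing by high DMSO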
[7] = growth inhibition, single agent and combos, cell-based, chromothripsis tumors, cisplatin or BGB combos (AID 1671450); conditions: HDN33 neuroblastoma cells, stronger effect = higher value;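 note: cells exposed to compound for four days; 0% = vehicle DMSO and 100% = cell killing by high DMSO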
[8] = growth inhibition, single agents and combos, ICB984, cell-based, cisplatin or BGB combos, synergistic combos for chromothripsis tumors (AID 1671451; call rule not given here;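 note: cells exposed for 96 hours before readout; 0% = vehicle DMSO and 100% = killing by high DMSO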); conditions: ICB984 medulloblastoma cells, drug combinations, stronger effect = higher value
[9] = growth inhibition, single agents and combos, LFS_MB_1R, cell-based, cisplatin or BGB combos, synergistic combos for chromothripsis tumors (AID 1671452); conditions: LFS_MB_1R medulloblastoma cells, stronger effect = higher value;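 note: cells exposed for 96 hours before readout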
[10] = growth inhibition, single agents and combos, HTB85, cell-based, BGB or cisplatin IC20 combos, synergistic combos for chromothripsis tumors (AID 1671453); conditions: HTB85 osteosarcoma cells, drug combinations, stronger effect = higher value;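 note: cells exposed for 96 hours before readout; 0% = vehicle DMSO and 100% = high DMSO killing control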
[11] = growth inhibition, single agents and combos, CRL2098, cell-based, BGB or cisplatin IC20 combos, synergistic combos for chromothripsis tumors (AID 1671454); conditions: CRL2098 osteosarcoma cells, drug combinations, stronger effect = higher value;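 note: cells exposed for 96 h before readout; 0% = vehicle DMSO and 100% = killing by high DMSO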
[12] = growth inhibition, single agents and combos, HD-MB03, cell-based, BGB or cisplatin IC20 combos, synergistic combos for chromothripsis tumors (AID 1671455; in the data active = inhibition above about 83%;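 note: 0% = vehicle DMSO and 100% = high DMSO as cytotoxic control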); conditions: HD-MB03 medulloblastoma cells, stronger effect = higher value
[13] = growth inhibition, single agents and combos, UWB1.289, cell-based, BGB or cisplatin combos, synergistic combos for chromothripsis tumors (AID 1671456); conditions: UWB1.289 ovarian carcinoma cells, stronger effect = higher value;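 note: cells exposed to compound for four days; 0% = vehicle DMSO and 100% = killing by high DMSO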
[14] = growth inhibition, MDA-MB-436, cell-based, BGB or cisplatin combos, synergistic combos for chromothripsis tumors (AID 1671458; call rule not given here;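 note: cells exposed for 96 hours; 0% = vehicle DMSO and 100% = killing by high DMSO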); conditions: MDA-MB-436 breast carcinoma growth inhibition, drug combinations, stronger effect = higher value
[15] = BT084 cell growth, single and combined drugs, ICGC_MB145, cisplatin and BGB IC40 combos (AID 1671461); conditions: BT084 medulloblastoma cells, drug combinations, stronger effect = higher value;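 note: cells exposed to drugs for 96 hours; 0% = vehicle DMSO and 100% = high DMSO full killing control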
[16] = RCMB18 cell growth, single agent and combined, cisplatin and BGB IC40 combos (AID 1671462); conditions: RCMB18 medulloblastoma cells, stronger effect = higher value;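 note: cells exposed to compound for four days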
[17] = CRL1545 cell growth, single agent and combined, cisplatin and BGB IC20 combos (AID 1671464); conditions: CRL1545 osteosarcoma cells, stronger effect = higher value;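 note: cells exposed to compound for 96 hours before readout; 0% = vehicle DMSO and 100% = high DMSO killing control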
[18] = measured here: combination with BGB IC40, at 0.05 µM
[19] = measured here: with BGB IC20 combination, at 0.5 µM
[20] = measured here: with cisplatin IC20 combination, at 0.5 µM
[21] = measured here: combination with cisplatin, at 0.5 µM

N=C1CCCN1Cc1[nH]c(=O)[nH]c(=O)c1Cl
outcome [1]: inactive
outcome [2]: inactive
outcome [3]: inactive
outcome [4]: inactive
outcome [5]: inactive
inhibition ([6]; at 0.5 µM, stronger effect = higher value): -20% (inactive)
inhibition ([6]; measured here: combination with BGB IC20, at 0.005 µM): 7.99%
inhibition ([6]; measured here: combination with BGB IC40, at 0.005 µM): -21.4%
inhibition [6, 18]: -6.35%
inhibition ([6]; measured here: combination with cisplatin, at 0.5 µM, stronger effect = higher value): -51.5%
inhibition ([6]; measured here: combination with cisplatin, at 5 µM, stronger effect = higher value): 0.237%
inhibition ([7]; BGB combo, at 5 µM): -2.48%
inhibition ([7]; at 0.5 µM): 2.44% (inactive)
inhibition ([7]; cisplatin combo, at 5 µM): 22.1%
inhibition [7, 19]: 3.45%
inhibition [7, 20]: 3.39%
inhibition ([7]; single agent, at 5 µM): -10.2%
inhibition ([8]; BGB IC20 combo, at 0.005 µM): 12.8%
inhibition ([8]; BGB IC40 combo, at 0.005 µM): -11.6%
inhibition ([8]; BGB IC40 combo, at 0.05 µM): -8.96%
inhibition ([8]; at 0.5 µM): -1.56% (inactive)
inhibition ([8]; cisplatin combo, at 0.05 µM): -12%
inhibition ([8]; cisplatin combo, at 0.5 µM): 11.2%
inhibition ([8]; cisplatin combo, at 5 µM): -26.7%
inhibition ([8]; measured here: 5 uM single agent, at 5 µM): -22.7%
inhibition ([9]; at 0.5 µM): -12.8% (inactive)
inhibition [9, 18]: 8.6%
inhibition [9, 21]: -12.6%
inhibition ([9]; measured here: combination with cisplatin, at 5 µM): -5.77%
inhibition ([10]; at 0.5 µM): 8.24% (inactive)
inhibition ([10]; measured here: with BGB IC20, at 0.5 µM): 11.6%
inhibition ([10]; measured here: with BGB IC20, at 5 µM): 59.6%
inhibition ([10]; measured here: with cisplatin IC20, at 0.5 µM): -6.26%
inhibition ([10]; measured here: with cisplatin IC20, at 5 µM): -29%
inhibition ([10]; single agent, at 5 µM): -1.22%
inhibition ([11]; at 0.5 µM): 2.27% (inactive)
inhibition ([11]; measured here: combination with BGB at IC20, at 0.5 µM): 3.71%
inhibition ([11]; measured here: combination with cisplatin at IC20, at 0.5 µM): 0.594%
inhibition ([12]; at 0.5 µM): -9.24% (inactive)
inhibition ([12]; measured here: combo with BGB at IC20, at 0.5 µM): -10.8%
inhibition ([12]; measured here: combo with cisplatin at IC20, at 0.5 µM): -6.6%
inhibition ([13]; at 0.5 µM): 19.4% (inactive)
inhibition ([13]; measured here: inhibition with BGB combination, at 0.05 µM): -16.6%
inhibition ([13]; measured here: inhibition with cisplatin combination, at 0.05 µM): -2.8%
inhibition ([14]; at 0.5 µM): -5.08% (inactive)
inhibition ([14]; measured here: BGB combination, at 0.5 µM): 3%
inhibition ([14]; measured here: BGB combination, at 5 µM): -6.4%
inhibition ([14]; measured here: cisplatin combination, at 0.5 µM): -14.7%
inhibition ([14]; measured here: cisplatin combination, at 5 µM): -27%
inhibition ([15]; at 0.5 µM): -23.1% (inactive)
inhibition ([15]; cisplatin combination, at 0.5 µM): -17.8%
inhibition ([15]; cisplatin combination, at 5 µM): -5.35%
inhibition ([15]; measured here: BGB IC40 combination 0.05 uM, at 0.05 µM): -15.9%
inhibition ([15]; single agent, at 5 µM): -9.51%
inhibition ([16]; at 0.5 µM): 3.14% (inactive)
inhibition ([16]; cisplatin combo, at 5 µM): -11.8%
inhibition ([16]; measured here: BGB IC40 combination, at 0.05 µM): 22%
inhibition [16, 21]: 1.1%
inhibition ([16]; single agent, at 5 µM): -5.54%
inhibition ([17]; at 0.5 µM): 26.4% (inactive)
inhibition [17, 19]: 22.4%
inhibition [17, 20]: 26.7%
inhibition ([17]; single agent, at 0.05 µM): 12.9%
inhibition ([17]; single agent, at 5 µM): 25.1%
